# Laboratory results from PubChem BioAssay AID504697 (The Scripps Research Institute Molecular Screening Center, 2011).
# Unmarked numbers belong to inactive results. Calls of active or inactive are those of the source.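 How the source made its calls: active means EC50 at or below 10 µM; inactive means EC50 above 10 µM.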
# Assay: fluorescence interference artefacts, compound only, dose response, artefact control for cardiac thin filament activator project, biochemical, no RTF in test wells (AID 504697);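 further: emission near 535 nm under roughly 485 nm excitation as for IANBD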
# Conditions: compound-only fluorescence in RTF assay buffer with Ca2+ (no RTF in test wells), artifact counterscreen
row,SMILES,EC50
1,C[C@@H](C(=O)N1CCNCC1)n1cc(CCCN=C(N)N)nn1,> 71.5 µM
2,CCC(/C=C1\Oc2ccc(OC)cc2N1C)=C\c1sc2ccccc2[n+]1CCCS(=O)(=O)[O-],2.92 µM (active)
3,O=C(CSc1nc2ncc(Br)cc2[nH]1)c1cccc([N+](=O)[O-])c1,> 71.5 µM
4,CCCNC(=O)Cn1c(=O)/c(=C\c2ccc(-c3ccc([N+](=O)[O-])cc3)o2)s/c1=C\C(=O)C(C)(C)C,0.335 µM (active)
5,Cc1ccc(/C=C2\Oc3c(ccc(O)c3CN3CCN(CCO)CC3)C2=O)cc1,34.2 µM
6,COc1ccc(N=C2NC(=O)S/C2=C\c2ccc(N(C)C)cc2)cc1,5.67 µM (active)
7,Cc1cccn2c(=O)c(/C=C3\SC(=S)N(CC(C)C)C3=O)c(NCCCOC(C)C)nc12,0.988 µM (active)
8,O=C(COC(=O)c1ccc(O)cc1)Nc1ccc2c(c1)OCCO2,> 71.5 µM
9,O=C(O)c1cc(NCc2ccc(F)cc2)ccc1N1CCOCC1,> 71.5 µM
10,O=C(COc1ccccc1F)NC1CC1,> 71.5 µM
11,Cn1nc(NC(=O)C2CCC2C(=O)O)c2c(F)cccc21 (stereo not given),> 71.5 µM
12,CCCN1CCc2c(sc(NC(=S)NC(=O)c3ccccc3)c2C#N)C1,> 71.5 µM
13,COc1ccc2ccccc2c1C(O)c1nccn1C (stereo not given),10.7 µM
14,COc1ccc(/C=C2/SC(c3ccc(C)cc3)=NC2=O)cc1OC,1.43 µM (active)
15,CN(N=Nc1ccc([N+](=O)[O-])cc1)c1ccccc1,8.06 µM (active)
